KB-V1 MDR tox = kills drug-selected multidrug resistant KB-V1 cells; KB-V1 MDR cells viability, CellTiter-Glo, 72 h; Potency, µM (top dose mostly 46.1 µM), hits mostly cytotoxic; 3.4% of 400,000 active; also: nearly all actives have a fitted effect of over 60% in size
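Cytotoxicity toward P-gp-expressing KB-V1 cells was determined as loss of CellTiter-Glo luminescence after 72 h at 37 degrees C. Compounds were tested in quantitative HTS format across a concentration range, with curves fitted to normalized data.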
KB-3-1 tox = KB-3-1 parental cell cytotoxicity. AID 1347075. Potency, µM (top dose mostly 46.1 µM), actives largely listed as cytotoxic. KB-3-1 viability, CellTiter-Glo ATP luminescence, 72 h. 1.4% of 400,000 active; also: nearly all actives have a fitted effect of over 60% in size
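Here the drug-naive KB-3-1 line serves as comparator for MDR sub-line selectivity; cells received compound titrations, 72 h at 37 °C, then CellTiter-Glo readout.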
SW480 rereplic = DNA re-replication induction in SW480 cells; SW480 DNA re-replication, Hoechst DNA content imaging, 48 h; Potency, µM (top dose mostly 46.1 µM), most hits filed as activators; 1.8% of 340,000 active; AID 624297; also: nearly all actives have a fitted effect of over 55% in size
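Quantitative HTS format with DMSO vehicle controls; 48 hr drug incubation at 37 C, then 40 min Hoechst staining and scanning imager measurement at 405 nm excitation.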
IL1B secr inh = blocks inflammasome-driven IL-1 beta release; THP-1 LPS/ATP IL-1B secretion, AlphaLISA, 16 h; stronger effect = lower value; activity change, % at 57.5 µM; 4.7% of 360,000 active; AID 743279; in the data active = activity change below about -50%; inconclusive = mostly about -30% to -49%
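Secreted IL-1B measured by AlphaLISA bead assay after 16 h compound exposure of THP-1 cells; compounds (final up to 57.5 uM) added 1 h before LPS (250 ng/mL) and ATP (1.25 mM) stimulation; lower signal means less secretion.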
MCF10A rerep = DNA re-replication induction in MCF 10a cells. MCF 10A DNA re-replication, Hoechst nuclear intensity, 48 h. Potency, µM (series often up to 46.1 µM), hits mostly activators. 2.9% of 350,000 active. AID 624296; also: nearly all actives have a fitted effect of over 50% in size
Large screens that a line does not name were inactive; ! = not confirmed by another sample. Shown are actives, neighbours in structure and some others; about 9.9% of the full set was active somewhere. Unless noted, calls follow the shape of the dose curve; as a rule, active = well fitted curve in the direction sought with a large enough effect; inconclusive = small, poorly fitted or top-dose-only effect, or another doubt; inactive = no such curve, though single readings can be large; an effect the other way counts as inactive or inconclusive.

COc1ccc(-n2cnc3cc(NCc4ccccn4)ccc32)cc1	KB-V1 MDR tox inconclusive, MCF10A rerep inconclusive
CC(C)(C)C(C(=O)n1cccc1C#N)c1ccccc1 (centres undefined)	none
Cc1cc(C)cc(SCc2noc(C(=O)NCc3ccccc3)c2C(=O)NCc2ccccc2)c1	MCF10A rerep 4.6µM
CCn1nc(C)c(CN2CCC(Oc3ccc(C(=O)N4CCCC4)cc3)CC2)c1C	none
Cc1cc(C(=O)CN2C(=O)C(=O)N(Cc3ccccc3)C2=O)c(C)n1Cc1ccccc1	KB-V1 MDR tox 20.6µM
COC(=O)N1C(=O)[C@](c2ccccc2)(C(C)C)N1C(=O)OC	IL1B secr inh -91.9, MCF10A rerep inconclusive
Cc1ccc(C)c(S(=O)(=O)N2CCN(C(=O)c3cccnc3)CC2)c1	KB-V1 MDR tox inconclusive
COc1ccc(CN2CCNC(=O)C2CC(=O)N(C)CCC2CCOCC2)c(OC)c1 (centres undefined)	MCF10A rerep inconclusive
FC(F)(F)c1nnc2sc(-c3ccccn3)nn12	none
CC(C)C(NS(=O)(=O)c1cccc2nsnc12)C(=O)N1CCCCC1 (centres undefined)	none
O=c1c2ccccc2nc(COc2ccccc2)n1/N=C/c1cc([N+](=O)[O-])ccc1O	KB-V1 MDR tox 7.3µM, KB-3-1 tox inconclusive
COC(=O)c1ccc(/C=C2\Oc3ccccc3NC2=O)cc1	KB-V1 MDR tox inconclusive, SW480 rereplic inconclusive, IL1B secr inh -52.7, MCF10A rerep 6.51µM
Cc1[nH]nc(N=CC2=C(O)CC(c3ccco3)CC2=O)c1-c1ccccc1 (centres undefined)	KB-V1 MDR tox 16.4µM!
CCCS(=O)(=O)NC(=O)C1(C)CCN(C(=O)COc2ccccc2)C1 (centres undefined)	none (no result: SW480 rereplic, MCF10A rerep)
COc1ccc(C(=O)NCCCSc2ccccc2)cc1F	none
N#Cc1ncc(-c2ccc3c(c2)OCCOCCOCCOCCO3)nc1C#N	KB-3-1 tox inconclusive, SW480 rereplic inconclusive, IL1B secr inh -103, MCF10A rerep 18µM
COc1ccc(-c2cn[nH]c2-c2ccc(OCc3ccc(F)cc3)cc2O)cc1OC	KB-V1 MDR tox inconclusive, KB-3-1 tox inconclusive, SW480 rereplic 18.4µM, IL1B secr inh -88.4, MCF10A rerep 20.6µM
O=C(Nc1cccc(S(=O)(=O)N2CCCC2)c1)c1ccc(Cl)nc1	KB-V1 MDR tox inconclusive, KB-3-1 tox inconclusive, SW480 rereplic 18µM, MCF10A rerep inconclusive
CC(C)OC(=O)/C(C#N)=C/c1cn(C)c2ccccc12	IL1B secr inh -54
Cc1ccc2oc(=O)c3cc(C(=O)Nc4ccccc4C(N)=O)sc3c2c1	none (no result: SW480 rereplic, IL1B secr inh, MCF10A rerep)
Cc1ccccc1NC1=C/C(=N\S(=O)(=O)c2ccc(C(=O)O)cc2)c2ccccc2C1=O	KB-V1 MDR tox inconclusive, KB-3-1 tox inconclusive, SW480 rereplic inconclusive, IL1B secr inh -90, MCF10A rerep 2.1µM
C/C(=N\NC(=O)c1ccc(NS(=O)(=O)c2cccs2)cc1)c1ccccn1	KB-V1 MDR tox inconclusive, KB-3-1 tox inconclusive, SW480 rereplic inconclusive, MCF10A rerep inconclusive
CC(c1ccccc1)N(CCC(c1ccccc1)C1CCOC(C)(C)C1)C(=O)c1ccco1 (centres undefined)	KB-V1 MDR tox 9.2µM, MCF10A rerep 16µM
O=C1C(Cl)=C(Nc2ccc(F)cc2)C(=O)N1CCc1ccccc1	IL1B secr inh -147.6
C=C1C(=O)O[C@H]2C[C@]3(C)C([C@@H](OC(=O)/C(C)=C/C)[C@H]12)[C@](C)(O)CC[C@H]3O (some centres undefined)	IL1B secr inh -58
COc1ccc(C(=O)NC(=S)Nc2ccc(Cc3ccncc3)cc2)cc1	KB-V1 MDR tox inconclusive, KB-3-1 tox inconclusive, SW480 rereplic inconclusive, IL1B secr inh -64.1, MCF10A rerep inconclusive
O=C(C[C@@H]1C/C=C\CCCC(=O)OC[C@@H]2CCCN2C1=O)N[C@@H](CO)Cc1ccccc1	none
C[C@H](NC(=O)c1ccco1)C(=O)NNC(=O)COc1cccc(C(F)(F)F)c1	none
CCC(Sc1nnc2c3ccccc3n(C)c2n1)C(=O)Nc1nnc(C(C)C)s1 (centres undefined)	none (no result: SW480 rereplic, IL1B secr inh, MCF10A rerep)
CCc1cccc(NC(=O)c2ccc3c(c2)N(Cc2cccc(Cl)c2)C(=O)c2ccccc2S3=O)c1 (centres undefined)	none (no result: SW480 rereplic, IL1B secr inh, MCF10A rerep)
COc1ccc(CCNC(=O)C2CCC(C(C)(C)C)CC2)cc1OC (centres undefined)	none
Cc1ccc(/C=N/Nc2ncc(Cl)cc2Cl)s1	KB-V1 MDR tox inconclusive, KB-3-1 tox inconclusive, SW480 rereplic 5.8µM
NC(=O)N/N=C/c1sc(N2CCCCC2)nc1-c1cccs1	KB-V1 MDR tox inconclusive, SW480 rereplic 20.6µM, MCF10A rerep 23.1µM
COc1ccc(-n2ccnc(NCCc3ccccc3)c2=O)cc1OC	none (no result: SW480 rereplic, IL1B secr inh, MCF10A rerep)
CCCCCCCCCCC[N+](C)(C)CC/C=C1/c2ccccc2Sc2ccc(Cl)cc21	IL1B secr inh -67.0
Fc1ccc2cc(-c3ccccc3F)ncc2c1	none
CCOC(=O)C1=C(CN2CCCCC2)NC(=O)NC1c1cc(C)ccc1C (centres undefined)	KB-V1 MDR tox 10.3µM!
Cc1ccc(NC(=O)C2C3CC4OC(=O)C2C4C3)cc1Cl (centres undefined)	MCF10A rerep 3.7µM
COc1cc(OC)cc(C(=O)NC(C(=O)Nc2ccc3c(c2)OCO3)C(C)C)c1 (centres undefined)	none
Cc1cc(C)c2c(C)c(C(=O)NCc3ccncc3)oc2c1	KB-V1 MDR tox inconclusive
O=C(C[n+]1cccc(CNC(=O)c2ccc(OC(F)F)cc2)c1)Nc1cccc(C(F)(F)F)c1	KB-V1 MDR tox inconclusive, KB-3-1 tox inconclusive, IL1B secr inh -70.9
O=C(NNc1nc2c(F)cc(F)cc2s1)C1COc2ccccc2O1 (centres undefined)	KB-V1 MDR tox inconclusive, MCF10A rerep 0.92µM
Cc1cc(C)c2c(N)c(C(=O)c3ccc(Br)cc3)oc2n1	SW480 rereplic 2.6µM, MCF10A rerep 23µM
c1ccc2c(N3CCCCC3)nc(N3CCCC3)nc2c1	KB-V1 MDR tox 16µM, IL1B secr inh inconclusive
COc1ccccc1CCn1cnc(-c2ccc(OC)c(OC)c2)c1C(C)C	KB-3-1 tox inconclusive, IL1B secr inh -51 (no result: SW480 rereplic, MCF10A rerep)
O=C(Nc1ccc(Cc2ccncc2)cc1)c1ccc(Cl)c([N+](=O)[O-])c1	KB-V1 MDR tox inconclusive, KB-3-1 tox inconclusive, IL1B secr inh -73, MCF10A rerep inconclusive
COc1ccc(NC(=S)NCCc2ccccc2OC)c(OC)c1	KB-V1 MDR tox 20.6µM, KB-3-1 tox inconclusive
COc1ccc(C(=O)c2cc(C(C)=O)c(Nc3ccccc3)s2)cc1	KB-V1 MDR tox 16µM, KB-3-1 tox inconclusive, SW480 rereplic inconclusive, IL1B secr inh inconclusive
Cc1ccc(C(=O)NC(=S)Nc2cccc3nsnc23)cc1	none
Cc1ccc(C(=O)Nc2ccncc2)cc1[N+](=O)[O-]	IL1B secr inh -55
CSc1ncnc2ncn(C)c12	none
CCOC(=O)N1CCC(Nc2cc(C)nc3c(-c4ccccc4OC)c(C)nn23)CC1	none
c1ccc(-c2cc3c(N4CCCC4)ncnc3s2)cc1	KB-V1 MDR tox inconclusive
Cc1ccc(-c2nc3cnccn3c2Nc2c(C)cccc2C)o1	SW480 rereplic inconclusive, MCF10A rerep 21µM
